From PubChem BioAssay (NCATS) come the findings set out here.

Values joined by “and” are separate entries in the source; they are usually repeats but may differ in a detail not shown here. Identical values can stand only once. A number with no mark means an inactive call. Inconclusive results are not listed. Active and inactive are the calls of the source. Unless noted, how the calls were made is not given here.

A short description of test [1]: qHTS assay to identify inhibitors of the type 1 interferon - major histocompatibility complex class I in skeletal muscle: Counter screen cell viability and HiBit confirmation (AID 1347412; active means well fitted inhibition curve with a large enough effect; further: potency means the concentration at half of the fitted maximal effect; on activity change, negative = inhibition: on the % scale 0 is the no-effect control and ±100 the full control effect; on all read-outs here: nearly all actives have a fitted effect of over 60% in size). Particulars: iHSKM muscle cells + IFN-b, HiBiT or CellTiter-Glo, 24 h; for activity change, negative = inhibition: at 45.9 µM (top of the series). The method, boiled down:
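After 24 h with human IFN-beta (4 ng/ml) and compound titrations (top 46 uM final, 1:3, 12 points), HLA-B HiBit myoblasts were lysed for either Nano-Glo HiBiT luminescence or CellTiter Glo viability on paired plates.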
(In general: Quantitative high-throughput screening tests each substance at several concentrations.)

The target in test [2] is Nuclear receptor subfamily 1 group I member 2 (Rattus norvegicus) (UniProt Q9R1A7). Briefly: qHTS assay for small molecule activators of the rat pregnane X receptor (rPXR) signaling pathway (AID 651751). Further: 0% is about no effect. Particulars: rPXR reporter cells, luciferase (One-Glo), 24 h.
Chain of Nuclear receptor subfamily 1 group I member 2 (Rattus norvegicus) (Q9R1A7 whole entry, looked up): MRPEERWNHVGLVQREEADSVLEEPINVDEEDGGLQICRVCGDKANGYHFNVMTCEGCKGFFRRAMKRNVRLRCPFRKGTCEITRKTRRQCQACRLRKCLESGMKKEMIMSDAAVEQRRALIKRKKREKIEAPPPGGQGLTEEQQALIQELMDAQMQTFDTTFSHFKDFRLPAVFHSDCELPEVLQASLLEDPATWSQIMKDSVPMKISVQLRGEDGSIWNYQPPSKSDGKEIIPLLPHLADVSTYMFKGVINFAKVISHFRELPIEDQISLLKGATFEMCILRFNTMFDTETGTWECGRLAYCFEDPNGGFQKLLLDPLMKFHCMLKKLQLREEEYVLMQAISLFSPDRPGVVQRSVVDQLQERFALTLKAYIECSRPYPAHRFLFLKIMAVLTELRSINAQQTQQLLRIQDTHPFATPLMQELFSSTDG
Test [3] in a line: qHTS assay for small molecule activators of the human pregnane X receptor (PXR) signaling pathway (AID 720659). Further: 0% is about no effect. Particulars: DPX-2 HepG2 CYP3A4-luciferase, 24 h; series mostly up to 92.3 µM.

For `O=C1C(SCCO)=C(SCCO)C(=O)c2ccccc21`, the Potency in test [1] (HiBiT) was 2.79 µM (active); in test [1] (Viability), 4.97 µM (active). On to `Cc1ccc(S(=O)(=O)/C=C/C#N)cc1`, for which the Potency in test [1] (HiBiT) was 5.57 µM (active); in test [1] (Viability), 17.6 µM (active). For `OCC1O[C@H]([S-])[C@H](O)[C@@H](O)[C@@H]1O.[Au+]` (some centres undefined), the activity change, negative = inhibition in test [1] (Viability) is -5.66%.

With `Nc1cc(-c2ccncc2)c[nH]c1=O`, in test [2], the max response was -2.86%. The result in test [3] was inactive. `O=S(=O)(c1cccc2c(I)cccc12)N1CCCNCC1`: the figures for the activity change, negative = inhibition in test [1] (HiBiT) and in test [1] (Viability) were -4.28% and -12.4%, respectively. Turning to `CCCOC(=O)c1ccc(O)cc1`, in test [2], the max response is -2.03% and 0.0614% and -3.63%. Turning to `[O-][n+]1ccccc1SSc1cccc[n+]1[O-]`, the figures for the Potency in test [1] (HiBiT) and in test [1] (Viability) were 0.496 µM (active) and 0.991 µM (active), respectively. Take `CCOC(=O)C1=C(C)NC(C)=C(C(=O)OCC)C1c1c(F)c(F)c(F)c(F)c1F`: the activity change, negative = inhibition in test [1] (HiBiT) is -2.44%; in test [1] (Viability), 9.02%. Consider `CC(C)NCC(O)COc1cccc2ccccc12` (centres undefined), for which the max response in test [2] is 2% and 7.81%. With `O=[N+]([O-])c1ccc2c(c1)S(=O)(=O)C=C2`, the Potency in test [1] (HiBiT) was 1.76 µM (active). On to `Nc1nc2ccc([N+](=O)[O-])cc2s1`, for which the max response in test [2] is -3.29%. The molecule was called inactive in test [3]. As to `COc1cc(CNC(=O)CCCC/C=C/C(C)C)ccc1O`, the max response in test [2] is 0.324% and -3.76%. Still for that read-out and setting: the figure for `O=C(Nc1ccccc1)c1cc([N+](=O)[O-])ccc1Cl` is -1.59%. As for `COc1ccc(/C=C2\COc3ccc(C)cc3C2=O)cc1O`, the Potency in test [1] (HiBiT) is 14 µM (active). The activity change, negative = inhibition in test [1] (Viability) is -21.6%. For `CCOC(=O)N1CCN(/[N+]([O-])=N/Oc2ccc([N+](=O)[O-])cc2[N+](=O)[O-])CC1`, in that order: 6.25 µM (active) and 17.2%.

With `COC(=O)c1nc(Cl)c(Cl)nc1N`, the Potency in test [1] (HiBiT) was 2.22 µM (active); in test [1] (Viability) it was 11.1 µM (active). For the molecule `N#C/C(=C\c1ccc(-c2cc(Cl)ccc2Cl)o1)C(=O)Nc1cccc2ncccc12`, in test [1] (Viability), the activity change, negative = inhibition is -18.8%. With `COC(=O)C1=C(C)NC(C)=C(C(=O)OC)C1c1cccc(NC(=O)NCCCN2CCC(c3cccc(OC)c3)CC2)c1`, the activity change, negative = inhibition in test [1] (HiBiT) is -3.18%; in test [1] (Viability), -19.5%. As to `CC(C)(C)c1ccc(S(=O)(=O)/C=C/C#N)cc1`, the Potency was 2.79 µM (active) in test [1] (HiBiT) and 11.1 µM (active) in test [1] (Viability). As for `CN(C)c1ccc(C(=C2C=CC(=[N+](C)C)C=C2)c2ccccc2)cc1`, the values for the Potency in test [1] (HiBiT) and in test [1] (Viability) were 1.98 µM (active) and 3.94 µM (active), respectively. Moreover, in test [3], the outcome was inactive.

`O=C(NOCC1CC1)c1cc(Br)c(F)c(F)c1Nc1ccc(I)cc1Cl`: in test [1] (Viability), the activity change, negative = inhibition was -18.5%. Take `O=C(Nc1ccncc1)c1cc([N+](=O)[O-])ccc1Cl`: in test [1] (HiBiT), the Potency is 15.7 µM (active). Moreover, in test [1] (Viability), the activity change, negative = inhibition is -27.4%. `CN1[C@@H]2CC[C@H]1CC(OC(=O)C(CO)c1ccccc1)C2` (some centres undefined): the outcome in test [3] was inactive. For the molecule `Nc1ccc([N+](=O)[O-])cc1O`, the max response in test [2] is -5.85% and -4.85%. In addition, in test [3], the result was inactive.

Turning to `O=C(O)c1cc(O)c(O)c(O)c1`, in test [2], the max response was -9.5%. In addition, in test [3], the outcome was inactive. On to `c1ccc2sc(SSc3nc4ccccc4s3)nc2c1`, for which the max response in test [2] was -2.5% and 11.1%. Further, the call in test [3] was inactive. Consider `C=CCCCCCCCCC(=O)O`, for which, in test [2], the max response is 0.475%. Besides, the molecule was called inactive in test [3]. Take `Nc1ccc(O)c(C(=O)O)c1`: the max response in test [2] was -0.0122% and -1.86%. For the same molecule, the call in test [3] was inactive.

As to `Nc1ccc(O)c([N+](=O)[O-])c1`, the max response in test [2] was -2.38% and -0.765%. Further, the outcome in test [3] was inactive.

Take `NCCO`: the max response in test [2] was -4.55%. Also, the outcome in test [3] was inactive. For `Oc1ccccc1O`, in that order: 2.32% and “inactive”. As to `S=c1[nH]c2ccccc2s1`, in test [2], the max response is 4.63% and 1.9%. The outcome in test [3] was inactive. Consider `CCCCCCCCCCCCCCCCCC(=O)O`, for which the max response in test [2] is 1.24% and 3.12% and 0.368%. In addition, the molecule was called inactive in test [3].

`CC1(C)S[C@@H]2[C@H](NC(=O)[C@H](N)c3ccccc3)C(=O)N2[C@H]1C(=O)O`: the max response in test [2] is -3.75%. Further, the result in test [3] was inactive.

For the molecule `O=C(O)/C=C\C(=O)O`, the max response in test [2] was 4.35%. Moreover, the molecule was classed as inactive in test [3]. As for `CN(C)c1ccc(N=NS(=O)(=O)O)cc1`, the call in test [3] was inactive. Take `CN(C)CCC(c1ccc(Cl)cc1)c1ccccn1` (centres undefined): the max response in test [2] was 3.17%. In test [3], the result was inactive. For `CN1CCC[C@H]1c1cccnc1`, the max response in test [2] is 4.53% and 0.248%. Also, the molecule was classed as inactive in test [3]. Consider `O=C(O)c1ccccc1Nc1cccc(C(F)(F)F)c1`, for which the max response in test [2] was 1.7%. The molecule was called inactive in test [3].
